# Results published in the supplement of paper PMC8728848.
# About 410 targets per protein were measured; listed, in parts, are those with the strongest signals and a random draw of the rest.
# How the values were obtained:
# Assay in all cases: glycan array binding signal (z-score within array); higher = stronger binding
# Details in all cases: glycan notation: IUPAC condensed, linker removed; mutation: R343V
# [1] = target: Fuc(a1-2)Gal(b1-4)Glc6S
# Summary of the method: (§1)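 The binding signal is a Z-score computed within each array and averaged over linkers. Arrays of the same protein sequence at different concentrations or buffers were also averaged together. Data originate from 3228 arrays in the Consortium for Functional Glycomics database, kept only where the protein sequence was available.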
# [2] = target: Fuc(a1-2)Gal(b1-4)GlcNAc(b1-3)Gal(b1-4)GlcNAc
# Summary of the method: as §1
# [3] = target: Fuc(a1-2)Gal6S(b1-4)Glc6S
# Summary of the method: as §1
# [4] = target: Fuc(a1-2)[Gal(a1-3)]Gal(b1-4)GlcNAc
# Summary of the method: as §1
# [5] = target: Fuc(a1-2)[GalNAc(a1-3)]Gal(b1-3)GlcNAc
# Summary of the method: as §1
# [6] = target: Fuc(a1-3)GlcNAc
# Summary of the method: as §1
# [7] = target: Gal(b1-3)Gal(b1-4)GlcNAc
# Summary of the method: as §1
# [8] = target: Gal(b1-3)GalNAc(b1-4)Gal(b1-4)Glc
# Summary of the method: as §1
# [9] = target: Gal(b1-3)[Fuc(a1-4)]GlcNAc(b1-3)Gal(b1-4)[Fuc(a1-3)]GlcNAc
# Summary of the method: as §1
# [10] = target: Gal(b1-3)[Neu5Ac(a2-6)]GlcNAc(b1-6)Gal(b1-4)Glc
# Summary of the method: as §1
# [11] = target: Gal(b1-4)GlcNAc(b1-6)GalNAc
# Summary of the method: as §1
# [12] = target: Gal3S(b1-4)Glc6S
# Summary of the method: as §1
# [13] = target: Gal3S6S(b1-4)GlcNAc6S
# Summary of the method: as §1
# [14] = target: GlcA(b1-6)Gal
# Summary of the method: as §1
# [15] = target: GlcNAc(b1-2)Man(a1-3)[GlcNAc(b1-2)Man(a1-6)]Man(b1-4)GlcNAc(b1-4)GlcNAc
# Summary of the method: as §1
# [16] = target: GlcNAc(b1-3)Gal(b1-3)GalNAc
# Summary of the method: as §1
# [17] = target: GlcNAc(b1-3)[GlcNAc(b1-4)][GlcNAc(b1-6)]GlcNAc
# Summary of the method: as §1
# [18] = target: GlcNAc(b1-4)Gal(b1-4)GlcNAc
# Summary of the method: as §1
# [19] = target: GlcNAc(b1-4)[GlcNAc(b1-6)]GalNAc
# Summary of the method: as §1
# [20] = target: Kdn(a2-3)Gal(b1-3)GlcNAc
# Summary of the method: as §1
# [21] = target: Man(a1-2)Man(a1-3)[Man(a1-6)]Man(a1-6)[Man(a1-2)Man(a1-3)]Man(b1-4)GlcNAc(b1-4)GlcNAc
# Summary of the method: as §1
# [22] = target: Man(a1-3)[Man(a1-6)]Man(a1-6)[Man(a1-2)Man(a1-3)]Man(b1-4)GlcNAc(b1-4)GlcNAc
# Summary of the method: as §1
# [23] = target: Man(a1-3)[Man(a1-6)]Man(a1-6)[Man(a1-3)]Man(b1-4)GlcNAc(b1-4)GlcNAc
# Summary of the method: as §1
# [24] = target: Neu5Ac(a2-3)Gal(b1-4)GlcNAc(b1-3)Gal(b1-3)GlcNAc
# Summary of the method: as §1
# [25] = target: Neu5Ac(a2-6)Gal(b1-4)GlcNAc6S
# Summary of the method: as §1
# [26] = target: Neu5Ac(a2-8)Neu5Ac(a2-3)Gal(b1-4)Glc
# Summary of the method: as §1
# [27] = target: Neu5Ac(a2-8)Neu5Ac(a2-8)Neu5Ac(a2-3)Gal(b1-4)Glc
# Summary of the method: as §1
binder,measurement,setting,value
Surfactant Protein D (Human); Neck + Carbohydrate Recognition Domain (NCRD) (Homo sapiens) (protein) MLLFLLSALVLLTQPLGYLEAEMKTYSHRTMPSACTLVMCSSVESGLPGRDRDGREGPRGEKGDPGLPGAAGQAGMPGQAGPVGPKGDNGSVGEPGPKGDTGPSGPPGPPGVPGPAGREGALGKQGNIGPQGKPGPKGEAGPKGEVGAPGMQGSAGARGLAGPKGERGVPGERGVPGNTGAAGSAGAMGPQGSPGARGPPGLKGDKGIPGDKGAKGESGLPDVASLRQQVEALQGQVQHLQAAFSQYKKVELFPNGQSVGEKIFKTAQFVKPFTEAQLLCTQAGGQLASPRSAAENAALQQLVVAKNEAAFLSMTDSKTEGKFTYPTGESLVYSNWAPGEPNDDGGSEDCVEIFTNGKWNDVACGEKRLVVCEF,glycan array binding signal (z-score),[1],-0.514
same,glycan array binding signal (z-score),[2],1.5
same,glycan array binding signal (z-score),[3],-0.304
same,glycan array binding signal (z-score),[4],-0.508
same,glycan array binding signal (z-score),[5],-0.559
same,glycan array binding signal (z-score),[6],3.11
same,glycan array binding signal (z-score),[7],-0.562
same,glycan array binding signal (z-score),[8],-0.463
same,glycan array binding signal (z-score),[9],2.11
same,glycan array binding signal (z-score),[10],-0.498
same,glycan array binding signal (z-score),[11],-0.546
same,glycan array binding signal (z-score),[12],-0.317
same,glycan array binding signal (z-score),[13],-0.189
same,glycan array binding signal (z-score),[14],-0.463
same,glycan array binding signal (z-score),[15],3.08
same,glycan array binding signal (z-score),[16],1.72
same,glycan array binding signal (z-score),[17],3.11
same,glycan array binding signal (z-score),[18],3.13
same,glycan array binding signal (z-score),[19],2.16
same,glycan array binding signal (z-score),[20],-0.504
same,glycan array binding signal (z-score),[21],2.61
same,glycan array binding signal (z-score),[22],3.01
same,glycan array binding signal (z-score),[23],3.27
same,glycan array binding signal (z-score),[24],-0.489
same,glycan array binding signal (z-score),[25],-0.319
same,glycan array binding signal (z-score),[26],-0.47
same,glycan array binding signal (z-score),[27],-0.49
